Laboratory results reported in PubChem BioAssay (NCATS).
Inconclusive results are not listed. A number with no mark means an inactive call. The source made the active and inactive calls. Calls follow the shape of the full dose curve; tested in HEK293 reporter line.

experiment: qHTS for Inhibitors of the Functional Ribonucleoprotein Complex (vRNP) of Lassa (LASV) Arenavirus: Viability assay - alamar blue signal for LASV Primary Screen (AID 1347083); conditions: cell viability, alamar blue fluorescence (LASV minigenome counter-screen); series mostly up to 57.5 µM; activity change, negative = reduced viability: at the top concentration; also: nearly all actives have a fitted effect of over 80% in size
% is scaled to controls: 0 for no effect and ±100 for the full control effect.

Question: Which “activity change, negative = reduced viability” value does the source give for `O=c1cc[nH]c(=O)[nH]1` here?
Answer: -0.45%

Question: For `Cc1ccc(Nc2nccc(N(C)c3ccc4c(C)n(C)nc4c3)n2)cc1S(N)(=O)=O`, which “activity change, negative = reduced viability” value is on record?
Answer: -0.965%

Question: Which “activity change, negative = reduced viability” value does the source give for `Cc1cc(=O)n(-c2ccccc2)n1C` here?
Answer: -0.45%

Question: With `CC[C@H](C)[C@H](N)C(=O)O` as the compound, how does the “activity change, negative = reduced viability” value read?
Answer: 4.32%

Question: With `CC1(C)O[C@H]2CC(=O)OC[C@]23[C@H]2CC[C@@]4(C)[C@H](c5ccoc5)OC(=O)[C@H]5O[C@]54[C@]2(C)C(=O)C[C@@H]13` as the compound, how does the Potency read?
Answer: inactive

Question: Which “activity change, negative = reduced viability” value does the source give for `CC(=O)c1cc2ccccc2s1` here?
Answer: 4.36%

Question: For `COc1ccccc1OCC1CNC(=O)O1` (stereo not given), which “activity change, negative = reduced viability” value is on record?
Answer: -1.74%

Question: With `Oc1ccc(Cl)c2cccnc12` as the compound, how does the “activity change, negative = reduced viability” value read?
Answer: -10%

Question: For `CC(C)NCC(O)c1cc(O)cc(O)c1` (stereo not given), which Potency is on record?
Answer: inactive

Question: With `CC(=O)N(CC(O)CO)c1c(I)c(C(=O)NCCO)c(I)c(C(=O)NCC(O)CO)c1I` (stereo not given) as the compound, how does the “activity change, negative = reduced viability” value read?
Answer: -3.42%

Question: Which “activity change, negative = reduced viability” value does the source give for `O=C(O)CCc1nc2ccccc2[nH]1` here?
Answer: 25.4%

Question: Which Potency does the source give for `Cc1nnc(NS(=O)(=O)c2ccc(N)cc2)s1` here?
Answer: inactive

Question: Which “activity change, negative = reduced viability” value does the source give for `Oc1ccccc1` here?
Answer: -2.51%

Question: For `CCN(CC)C(C)CN1c2ccccc2Sc2ccccc21` (stereo not given), which Potency is on record?
Answer: inactive

Question: With `Cc1ncc([N+](=O)[O-])n1CC(O)CCl` (stereo not given) as the compound, how does the “activity change, negative = reduced viability” value read?
Answer: 12.7%

Question: For `CCCN1CCCC[C@H]1C(=O)Nc1c(C)cccc1C`, which “activity change, negative = reduced viability” value is on record?
Answer: 2.18%

Question: Which “activity change, negative = reduced viability” value does the source give for `CCCCOCCOC(=O)c1cccnc1` here?
Answer: -12.7%

Question: Which “activity change, negative = reduced viability” value does the source give for `COc1ccc2nc(SCc3ncc(C)c(OC)c3C)[nH]c2c1` here?
Answer: -2.08%

Question: With `Cc1c(N(C)CS(=O)(=O)O)c(=O)n(-c2ccccc2)n1C` as the compound, how does the “activity change, negative = reduced viability” value read?
Answer: 19.8%

Question: With `CCN(CC)CC(=O)Oc1ccc(NC(C)=O)cc1` as the compound, how does the “activity change, negative = reduced viability” value read?
Answer: 0.701%

Question: Which “activity change, negative = reduced viability” value does the source give for `CNC[C@H](O)[C@@H](O)[C@H](O)[C@H](O)CO` here?
Answer: -0.257%

Question: Which Potency does the source give for `CCN(CC)CCOC(=O)c1ccc(N)cc1` here?
Answer: inactive

Question: Which Potency does the source give for `O=S(=O)(O)CCS` here?
Answer: inactive

Question: With `O=C(CCCl)NCc1ccccc1` as the compound, how does the “activity change, negative = reduced viability” value read?
Answer: 1.24%

Question: With `O=C(CCCl)NCCc1ccccc1` as the compound, how does the “activity change, negative = reduced viability” value read?
Answer: 18.6%

Question: With `CCOc1ccc(NS(=O)(=O)c2ccc(N)cc2)nn1` as the compound, how does the “activity change, negative = reduced viability” value read?
Answer: 12.6%

Question: With `Cc1cccn2c(=O)c(-c3nnn[nH]3)cnc12` as the compound, how does the “activity change, negative = reduced viability” value read?
Answer: 0.918% [at 24.7 µM]

Question: With `COc1cc(C(=O)N2CCCCCCC2)cc(OC)c1OC` as the compound, how does the “activity change, negative = reduced viability” value read?
Answer: 7.98%

Question: With `OCc1cccnc1` as the compound, how does the “activity change, negative = reduced viability” value read?
Answer: -0.448%

Question: With `CCC[C@@H]1C[C@@H](C(=O)N[C@@H]([C@H]2O[C@H](SC)[C@H](O)[C@@H](O)[C@H]2O)[C@@H](C)O)N(C)C1` as the compound, how does the Potency read?
Answer: inactive

Question: With `CC(C)(C)NC[C@H](O)COc1cccc2c1CCCC2=O` as the compound, how does the “activity change, negative = reduced viability” value read?
Answer: 10.8%

Question: Which “activity change, negative = reduced viability” value does the source give for `Cc1cc(C)c(NC(=O)CN(CC(=O)O)CC(=O)O)c(C)c1Br` here?
Answer: 11.9%

Question: Which “activity change, negative = reduced viability” value does the source give for `CCCCC(CC)CNC(=O)CC(C)OC(=O)CCC(=O)O` (stereo not given) here?
Answer: -4.17%

Question: With `COCCCN1CCC(NC(=O)c2cc(Cl)c(N)c3c2OCC3)CC1` as the compound, how does the “activity change, negative = reduced viability” value read?
Answer: 1.83%

Question: For `O=C(O)c1ccccc1Nc1cccc(C(F)(F)F)c1`, which “activity change, negative = reduced viability” value is on record?
Answer: 8.36%

Question: For `CO/N=C(/C(=O)N[C@@H]1C(=O)N2C(C(=O)[O-])=C(C[n+]3ccn4ncccc43)CS[C@H]12)c1nsc(N)n1`, which “activity change, negative = reduced viability” value is on record?
Answer: -7.75%

Question: With `C[N+]1(C)CCCC(OC(=O)C(O)(c2ccccc2)c2ccccc2)C1` (stereo not given) as the compound, how does the “activity change, negative = reduced viability” value read?
Answer: -4.46%

Question: With `Cc1scc2c1N(C(=O)CN1CCN(C)CC1)c1ccccc1NC2=O` as the compound, how does the Potency read?
Answer: inactive

Question: For `O=C(NC(Cc1cc(=O)[nH]c2ccccc12)C(=O)O)c1ccc(Cl)cc1` (stereo not given), which Potency is on record?
Answer: inactive

Question: Which “activity change, negative = reduced viability” value does the source give for `O=C(O)c1[nH]n(-c2ccc(S(=O)(=O)O)cc2)c(=O)c1N=Nc1ccc(S(=O)(=O)O)cc1` here?
Answer: 3.09%
